Records with an inconclusive call do not appear. Where a call stands in place of a potency, no number is given. Active and inactive are the calls of the source. The call rests on the fitted dose curve; in most records, active means well fitted curve in the direction sought with a large enough effect; inconclusive means small, poorly fitted or top-dose-only effect, or another doubt; inactive means no such curve, though single readings can be large; an effect the other way counts as inactive or inconclusive.
Assay: qHTS of pediatric cancer cell lines to identify multiple opportunities for drug repurposing: Confirmatory screen for SK-N-MC cells (AID 1347111);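 further: cells exposed to compound for 48 h before the readout; nearly all actives have a fitted effect of over 70% in size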
Conditions: SK-N-MC cell viability; series mostly up to 45.9 µM
Procedure, shortened: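 Metabolically active cells were quantified by ATP-dependent luminescence (CellTiter-Glo, 15 min at room temperature) following 48 h treatment. Cells had been plated at 500-1,000 per well and settled for 5 h beforehand.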
Potency means the concentration at half of the fitted maximal effect.

Which Potency does the source give for NC(=O)CC[C@@H]1NC(=O)[C@H](Cc2ccccc2)NC(=O)[C@H](Cc2ccc(O)cc2)NC(=O)CCSSC[C@@H](C(=O)N2CCC[C@H]2C(=O)N[C@@H](CCCN=C(N)N)C(=O)NCC(N)=O)NC(=O)[C@H](CC(N)=O)NC1=O here?
The Potency was “inactive”.

With C[C@H]1C[C@H]2[C@@H]3CCC4=CC(=O)C=C[C@]4(C)[C@@]3(Cl)[C@@H](O)C[C@]2(C)[C@@]1(O)C(=O)CO as the compound, how does the Potency read?
The Potency was “inactive”.

With CCCCC(CC)CN=C(N)NC(N)=NCCCCCCN=C(N)NC(N)=NCC(CC)CCCC (configuration not stated) as the compound, how does the Potency read?
Its Potency is 7.37 µM (active).

Which Potency does the source give for C[C@]12C=CC(=O)C=C1[C@@H](F)C[C@@H]1[C@@H]2[C@@H](O)C[C@@]2(C)[C@H]1CC[C@]2(O)C(=O)CO here?
The Potency was “inactive”.

Which Potency does the source give for CC(C)(C(=O)c1cccnc1)c1cccnc1 here?
The Potency was 2.93 µM (active).

Assay: qHTS of pediatric cancer cell lines to identify multiple opportunities for drug repurposing: Confirmatory screen for BT-12 cells (AID 1347112); further: nearly all actives have a fitted effect of over 55% in size
Conditions: BT-12 rhabdoid tumor cells, viability; series mostly up to 45.9 µM
Procedure, shortened: (§1)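 Cells (500-1,000/well) in growth media were settled 5 h at 37 degrees C, then given compounds for 48 h. Viability was read as CellTiter-Glo luminescence. Primary runs used MIPE at 11 points (0.78 nM-46 µM) and NPC at 8 points (0.59 nM-46 µM); follow-ups used 11 points.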

With NC(=O)CC[C@@H]1NC(=O)[C@H](Cc2ccccc2)NC(=O)[C@H](Cc2ccc(O)cc2)NC(=O)CCSSC[C@@H](C(=O)N2CCC[C@H]2C(=O)N[C@@H](CCCN=C(N)N)C(=O)NCC(N)=O)NC(=O)[C@H](CC(N)=O)NC1=O as the compound, how does the Potency read?
Its Potency is “inactive”.

With C[C@H]1C[C@H]2[C@@H]3CCC4=CC(=O)C=C[C@]4(C)[C@@]3(Cl)[C@@H](O)C[C@]2(C)[C@@]1(O)C(=O)CO as the compound, how does the Potency read?
Its Potency is “inactive”.

With CCCCC(CC)CN=C(N)NC(N)=NCCCCCCN=C(N)NC(N)=NCC(CC)CCCC (configuration not stated) as the compound, how does the Potency read?
Its Potency is 5.22 µM (active).

For C[C@]12C=CC(=O)C=C1[C@@H](F)C[C@@H]1[C@@H]2[C@@H](O)C[C@@]2(C)[C@H]1CC[C@]2(O)C(=O)CO, which Potency is on record?
Its Potency is “inactive”.

For CC(C)(C(=O)c1cccnc1)c1cccnc1, which Potency is on record?
The Potency was “inactive”.

Assay: qHTS of pediatric cancer cell lines to identify multiple opportunities for drug repurposing: Confirmatory screen for LAN-5 cells (AID 1347113); further: nearly all actives have a fitted effect of over 65% in size
Conditions: LAN-5 neuroblastoma cell viability; series mostly up to 45.9 µM
Procedure, shortened: as §1

Which Potency does the source give for NC(=O)CC[C@@H]1NC(=O)[C@H](Cc2ccccc2)NC(=O)[C@H](Cc2ccc(O)cc2)NC(=O)CCSSC[C@@H](C(=O)N2CCC[C@H]2C(=O)N[C@@H](CCCN=C(N)N)C(=O)NCC(N)=O)NC(=O)[C@H](CC(N)=O)NC1=O here?
Its Potency is “inactive”.

Which Potency does the source give for C[C@H]1C[C@H]2[C@@H]3CCC4=CC(=O)C=C[C@]4(C)[C@@]3(Cl)[C@@H](O)C[C@]2(C)[C@@]1(O)C(=O)CO here?
The Potency was “inactive”.

For CCCCC(CC)CN=C(N)NC(N)=NCCCCCCN=C(N)NC(N)=NCC(CC)CCCC (configuration not stated), which Potency is on record?
Its Potency is 7.37 µM (active).

With C[C@]12C=CC(=O)C=C1[C@@H](F)C[C@@H]1[C@@H]2[C@@H](O)C[C@@]2(C)[C@H]1CC[C@]2(O)C(=O)CO as the compound, how does the Potency read?
Its Potency is “inactive”.

Assay: qHTS of pediatric cancer cell lines to identify multiple opportunities for drug repurposing: Confirmatory screen for DAOY cells (AID 1347114); further: nearly all actives have a fitted effect of over 65% in size
Conditions: DAOY medulloblastoma cells viability, cytotoxicity qHTS; series mostly up to 45.9 µM
Procedure, shortened: (§2)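 Viability measured as metabolically active cells via CellTiter-Glo luminescence following 48 hours of compound exposure, 11-point dilutions in confirmatory testing. 500-1,000 cells/well plated 5 hours before dosing; controls were DMSO and 2.3 µM bortezomib.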

With NC(=O)CC[C@@H]1NC(=O)[C@H](Cc2ccccc2)NC(=O)[C@H](Cc2ccc(O)cc2)NC(=O)CCSSC[C@@H](C(=O)N2CCC[C@H]2C(=O)N[C@@H](CCCN=C(N)N)C(=O)NCC(N)=O)NC(=O)[C@H](CC(N)=O)NC1=O as the compound, how does the Potency read?
Its Potency is “inactive”.

With C[C@H]1C[C@H]2[C@@H]3CCC4=CC(=O)C=C[C@]4(C)[C@@]3(Cl)[C@@H](O)C[C@]2(C)[C@@]1(O)C(=O)CO as the compound, how does the Potency read?
The Potency was “inactive”.

With CCCCC(CC)CN=C(N)NC(N)=NCCCCCCN=C(N)NC(N)=NCC(CC)CCCC (configuration not stated) as the compound, how does the Potency read?
Its Potency is 4.14 µM (active).

For C[C@]12C=CC(=O)C=C1[C@@H](F)C[C@@H]1[C@@H]2[C@@H](O)C[C@@]2(C)[C@H]1CC[C@]2(O)C(=O)CO, which Potency is on record?
The Potency was “inactive”.

For CC(C)(C(=O)c1cccnc1)c1cccnc1, which Potency is on record?
The Potency was “inactive”.

Assay: qHTS of pediatric cancer cell lines to identify multiple opportunities for drug repurposing: Confirmatory screen for NB-EBc1 cells (AID 1347115);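 further: cells exposed to compound for 48 h before the viability read; nearly all actives have a fitted effect of over 45% in size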
Conditions: NB-EBc1 neuroblastoma cells, viability (cytotoxicity); series mostly up to 45.9 µM
Procedure, shortened: as §1

With NC(=O)CC[C@@H]1NC(=O)[C@H](Cc2ccccc2)NC(=O)[C@H](Cc2ccc(O)cc2)NC(=O)CCSSC[C@@H](C(=O)N2CCC[C@H]2C(=O)N[C@@H](CCCN=C(N)N)C(=O)NCC(N)=O)NC(=O)[C@H](CC(N)=O)NC1=O as the compound, how does the Potency read?
The Potency was “inactive”.

Which Potency does the source give for C[C@H]1C[C@H]2[C@@H]3CCC4=CC(=O)C=C[C@]4(C)[C@@]3(Cl)[C@@H](O)C[C@]2(C)[C@@]1(O)C(=O)CO here?
Its Potency is “inactive”.

With CCCCC(CC)CN=C(N)NC(N)=NCCCCCCN=C(N)NC(N)=NCC(CC)CCCC (configuration not stated) as the compound, how does the Potency read?
The Potency was 9.27 µM (active).

With C[C@]12C=CC(=O)C=C1[C@@H](F)C[C@@H]1[C@@H]2[C@@H](O)C[C@@]2(C)[C@H]1CC[C@]2(O)C(=O)CO as the compound, how does the Potency read?
The Potency was “inactive”.

Which Potency does the source give for CC(C)(C(=O)c1cccnc1)c1cccnc1 here?
Its Potency is “inactive”.

Assay: qHTS of pediatric cancer cell lines to identify multiple opportunities for drug repurposing: Confirmatory screen for SJ-GBM2 cells (AID 1347116); further: nearly all actives have a fitted effect of over 60% in size
Conditions: SJ-GBM2 glioblastoma cells, viability; series mostly up to 45.9 µM
Procedure, shortened: as §2

With NC(=O)CC[C@@H]1NC(=O)[C@H](Cc2ccccc2)NC(=O)[C@H](Cc2ccc(O)cc2)NC(=O)CCSSC[C@@H](C(=O)N2CCC[C@H]2C(=O)N[C@@H](CCCN=C(N)N)C(=O)NCC(N)=O)NC(=O)[C@H](CC(N)=O)NC1=O as the compound, how does the Potency read?
Its Potency is “inactive”.

For C[C@H]1C[C@H]2[C@@H]3CCC4=CC(=O)C=C[C@]4(C)[C@@]3(Cl)[C@@H](O)C[C@]2(C)[C@@]1(O)C(=O)CO, which Potency is on record?
The Potency was “inactive”.

With CCCCC(CC)CN=C(N)NC(N)=NCCCCCCN=C(N)NC(N)=NCC(CC)CCCC (configuration not stated) as the compound, how does the Potency read?
Its Potency is 1.17 µM (active).

— PubChem BioAssay (NCATS)
